Assay in all cases: NCI-60 one-dose screen, 48 h (100 = growth as untreated, 0 = no growth, -100 = all killed)
One assay has as its system NCI-H23 lung. The note with it: 10 µM unless noted.
In a further assay the test system is NCI-H322M lung. The note with it: 10 µM unless noted.
Another assay concerns HOP-62 NSCLC. Particulars: 10 µM unless noted.
The test system of another assay is NCI-H460 lung. The note with it: 10 µM unless noted.
The next assay has as its system A549/ATCC NSCLC. Particulars: 10 µM unless noted.
The subject of a further assay is 786-0 renal. The note with it: 10 µM unless noted.
A further assay concerns COLO 205 colon. The note with it: 10 µM unless noted.
The test system of a further assay is NCI-H522 lung. The note with it: 10 µM.
For a further assay, the system named is HOP-92 NSCLC. Particulars: 10 µM unless noted.

Compounds without any hit were thinned out: in the full panel of roughly 83,000, 20% have a hit.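 Interpretation: 100, growth as untreated; towards 0, rising growth inhibition; 0, no net growth; 0 to -100, cell death. Compounds scoring below 10 were considered active.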 A number with no mark means an inactive call. Calls of active or inactive are those of the source.

For the molecule `N#Cc1ccc(C(F)(F)F)nc1N1CCC(C(=O)Nc2ccc(Cl)cc2)CC1`, the growth in the assay with NCI-H23 lung is 72%; in the assay on NCI-H322M lung it was 71.1%; with HOP-62 NSCLC it was 69%; with NCI-H460 lung, 34.1%; in the assay with A549/ATCC NSCLC, 53.2%; in the assay on 786-0 renal, 70.4%. The growth with COLO 205 colon is 85.9%.
As for `O=C1C=CC(=O)N1CCCCCCCCCCN1C(=O)C=CC1=O`, the growth is 85.2% with NCI-H23 lung; 109% in the assay with NCI-H322M lung; 88.7% in the assay on HOP-62 NSCLC; 96.1% in the assay on NCI-H460 lung; -60.7% (active) in the assay with NCI-H522 lung; 97.4% in the assay on A549/ATCC NSCLC. Further, the growth in the assay on 786-0 renal is 88.7%; in the assay on COLO 205 colon it was 65.7%.
With `COc1cc(CNCCCN2C(=O)c3ccc4c5c(ccc(c35)C2=O)C(=O)N(CCCNCc2cc(OC)c(OC)c(OC)c2)C4=O)cc(OC)c1OC`, the growth in the assay on NCI-H23 lung was -74.8% (active); in the assay with NCI-H322M lung, -24.2% (active); in the assay with HOP-62 NSCLC, -81.4% (active); with NCI-H460 lung, -75% (active); with A549/ATCC NSCLC it was -84.8% (active); in the assay on 786-0 renal, -30% (active). Further, the growth with COLO 205 colon is -92.6% (active).
Turning to `O=C(Nc1ccccc1)Oc1cccc2cccnc12`, the growth in the assay on NCI-H23 lung was 87.1%; in the assay with NCI-H322M lung it was 138%; in the assay on HOP-62 NSCLC, 99.6%; in the assay with NCI-H460 lung, 74.8%; in the assay on A549/ATCC NSCLC, 93.3%; with 786-0 renal, 99.9%. Moreover, the growth with COLO 205 colon was 72.1%.
On to `CN1CCC(OC2c3ccccc3CCc3ccccc32)CC1`, for which the growth in the assay with NCI-H23 lung is 94.6%; with NCI-H322M lung it was 92.8%; in the assay with HOP-62 NSCLC, 93.8%; in the assay with NCI-H460 lung, 106%; in the assay with A549/ATCC NSCLC, 96.2%; in the assay with 786-0 renal, 103%. Moreover, the growth with COLO 205 colon was 99.1%.
For `CN1CCN(C(=O)OCCOCCOC(=O)N2CCN(C)CC2)CC1`, the growth in the assay with NCI-H23 lung was 97.6%; in the assay with NCI-H322M lung, 105%; in the assay on HOP-62 NSCLC, 106%; in the assay with NCI-H460 lung, 107%; in the assay on A549/ATCC NSCLC, 104%; with 786-0 renal, 94.5%. The growth in the assay on COLO 205 colon was 102%.
In the case of `Nc1c(Br)cc(Br)cc1-c1n[nH]c(=O)[nH]c1=O`, the growth is 91.3% in the assay with NCI-H23 lung; 109% in the assay on NCI-H322M lung; 93.5% in the assay on HOP-62 NSCLC; 102% with NCI-H460 lung; 113% in the assay on A549/ATCC NSCLC; 100% in the assay with 786-0 renal. In the assay on COLO 205 colon, the growth was 102%.
As for `CN1CCN(c2nc(-c3ccncc3)nc3sc4c(c23)CCCCCC4)CC1`, the growth in the assay on NCI-H23 lung was 73%; in the assay with NCI-H322M lung, 86.6%; in the assay with HOP-62 NSCLC it was 71%; in the assay on NCI-H460 lung, 84.3%; in the assay with A549/ATCC NSCLC, 69%; in the assay on COLO 205 colon, 52.8%.
In the case of `CCN(CC)CCCNc1ccc(C)c2sc3ccccc3c(=O)c12`, the growth in the assay with NCI-H23 lung is 53.8%; in the assay on NCI-H322M lung it was 57.2%; with HOP-62 NSCLC, 40.9%; with HOP-92 NSCLC, 25.3%; in the assay on A549/ATCC NSCLC it was 19.1%; in the assay with 786-0 renal, 32.5%. Moreover, the growth with COLO 205 colon was -70.2% (active).
With `Cc1nc2nc(C(F)(F)F)[nH]c2nc1C`, the growth in the assay on NCI-H23 lung is 107%; in the assay on NCI-H322M lung, 110%; in the assay on HOP-62 NSCLC it was 93.2%; in the assay with NCI-H460 lung it was 111%; in the assay on A549/ATCC NSCLC, 99.7%; in the assay with 786-0 renal, 93.5%. Besides, in the assay with COLO 205 colon, the growth was 108%.
As for `O=C1C(N2CCOCC2)=Cc2cccc3cccc1c23`, the growth in the assay with NCI-H23 lung is 100%; with NCI-H322M lung it was 111%; in the assay on HOP-62 NSCLC, 89%; in the assay with NCI-H460 lung, 93.2%; in the assay with A549/ATCC NSCLC it was 88.5%; in the assay on 786-0 renal, 103%. The growth in the assay on COLO 205 colon is 93.7%.
On to `c1ccc2cc(Cn3c(-c4ccc5ccccc5c4)[n+](Cc4ccc5ccccc5c4)c4ccccc43)ccc2c1`, for which the growth is -56.2% (active) in the assay with NCI-H23 lung; -7.14% (active) in the assay with NCI-H322M lung; -66.8% (active) in the assay on HOP-62 NSCLC; -81.7% (active) with NCI-H460 lung; -65.3% (active) in the assay with A549/ATCC NSCLC; -95.1% (active) in the assay on 786-0 renal. For the same molecule, the growth in the assay on COLO 205 colon was -69.5% (active).
`O=C1NC(=O)C2(CCCC2C(=O)O)N1` (stereo unspecified): the growth is 98.3% in the assay on NCI-H23 lung; 117% in the assay with NCI-H322M lung; 111% in the assay with HOP-62 NSCLC; 106% in the assay with NCI-H460 lung; 105% in the assay on A549/ATCC NSCLC; 94.9% in the assay on 786-0 renal. Also, the growth in the assay on COLO 205 colon is 109%.
`COc1ccc(Nc2[nH]n(C3=Nc4ccccc4Sc4ccccc43)c(=O)c2C#N)cc1`: the growth is 28.3% in the assay with NCI-H23 lung; 89.1% with NCI-H322M lung; 75.9% in the assay on HOP-62 NSCLC; 29.6% in the assay on NCI-H522 lung; 55.2% in the assay on A549/ATCC NSCLC; 64.7% in the assay on 786-0 renal. In addition, the growth in the assay on COLO 205 colon is 15.1%.
With `O=c1nc(NO)[nH]c(=O)n1Cc1ccc(F)cc1`, the growth in the assay with NCI-H23 lung was 106%; in the assay on NCI-H322M lung, 98.8%; in the assay with HOP-62 NSCLC, 107%; with NCI-H460 lung, 102%; with A549/ATCC NSCLC it was 104%; in the assay with 786-0 renal, 101%. Further, in the assay on COLO 205 colon, the growth is 118%.
Turning to `CCCCC1COc2cccc3c(SCC(=O)N(C)c4cccc5ccccc45)cc[n+]1c23` (stereo unspecified), the growth with NCI-H23 lung was 104%; in the assay on NCI-H322M lung, 110%; in the assay with NCI-H460 lung, 107%; in the assay on HOP-92 NSCLC, 105%; in the assay on NCI-H522 lung it was 83.5%; in the assay with A549/ATCC NSCLC it was 103%. The growth with 786-0 renal was 98.3%.
`COc1cccc(OC)c1OC(=O)c1ccccc1`: the growth was 100% in the assay on NCI-H23 lung; 110% in the assay on HOP-62 NSCLC; 102% in the assay on NCI-H460 lung; 82.5% in the assay with HOP-92 NSCLC; 95.5% in the assay with NCI-H522 lung; 96.5% in the assay on A549/ATCC NSCLC. Besides, in the assay on 786-0 renal, the growth was 106%.
For the molecule `Clc1ccc(C2=Nc3cccc4cccc(c34)N2)cc1Cl`, the growth with NCI-H23 lung is 76.9%; with NCI-H322M lung it was 103%; in the assay with NCI-H460 lung, 100%; in the assay on NCI-H522 lung, 62%; with A549/ATCC NSCLC it was 99.6%; with 786-0 renal it was 111%. The growth in the assay on COLO 205 colon is 100%.

The record behind these values is PubChem BioAssay (NCI).
